Bioassay records: PubChem BioAssay, National Center for Advancing Translational Sciences (NCATS)
IL-1B inflam inh – inhibitors of inflammasome signaling (IL-1 beta secretion); activity change, % at 57.5 µM; THP-1 LPS/ATP IL-1B secretion, AlphaLISA, 16 h; active compounds read low; 360,000 tested, 4.7% active; in the data active = activity change below about -50%; inconclusive = mostly about -30% to -49%
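THP-1 cells pretreated 1 hr with compounds (up to 57.5 uM final), then stimulated with LPS (250 ng/mL final) plus ATP (1.25 mM final); secreted IL-1B measured by AlphaLISA after 16 hr, decreased signal indicating inhibition.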
TDP1 cell CPT – DT40-hTDP1 cell growth loss with CPT | chicken DT40 Tdp1-/-;hTDP1 cells + 20 nM CPT, ATP luminescence, 48 h | Potency, µM (series often up to 46.2 µM), usual class: inhibitors | 420,000 tested, 12% active | AID 686979; also: nearly all actives have a fitted effect of over 55% in size
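Chicken DT40 Tdp1-/- cells stably complemented with human TDP1 were seeded at 400 cells/well in medium containing 20 nM camptothecin, exposed to pin-transferred compounds, and grown at 37 °C for at least 48 hr. Viability was read as ATP luminescence.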
HT1080NT lethal – kills 2HG-producing HT-1080-NT fibrosarcoma cells; HT-1080-NT fibrosarcoma viability, CellTiter-Glo ATP luminescence, 48 h; Potency, µM (series often up to 46.1 µM), actives largely listed as cytotoxic; 360,000 tested, 1.6% active; AID 686970;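 also: NT is the 2HG producing partner of a matched IDH1 knockdown line; nearly all actives have a fitted effect of over 55% in size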
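A 48-hour cytotoxicity screen used HT-1080-NT cells plated 2 hours before compound delivery. ATP-based CellTiter-Glo luminescence measured viability, normalized to DMSO and no-cell controls.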
ELG1 DNA repair – blocks ELG1-dependent DNA repair in HEK293T cells. HEK293T ELG1-luciferase reporter, luminescence, 16 h; DNA damage induced by 5-fluorouridine. Potency, µM (highest dose often 46.1 µM), most hits filed as inhibitors. 330,000 tested, 2.3% active. AID 504467; also: nearly all actives have a fitted effect of over 55% in size
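DMSO vehicle served as the neutral condition. Each well held 2,000 cells given 5-fluorouridine plus compound; after 16 hr at 37 °C/5% CO2, ONE-Glo was added and luciferase measured 30 min later.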
HT1080 IDH1KD tx – HT-1080 IDH1 knockdown cell toxicity (counter line). HT-1080 IDH1 knockdown viability, ATP luminescence, 48 h. Potency, µM (series often up to 46.1 µM), most hits filed as cytotoxic. 360,000 tested, 2% active
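CellTiter-Glo luminescence after 48 h compound exposure at 37 degrees C of IDH1-knockdown HT-1080 cells in 5% FBS RPMI. %Activity scaled between DMSO wells and cell-free media wells, with curves fitted and assigned curve classes.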
DT40 TDP1 no CPT – qHTS for Inhibitors of human tyrosyl-DNA phosphodiesterase 1 (TDP1): qHTS in cells in absence of CPT | Potency, µM (titrated, usually from 46.2 µM), hits mostly inhibitors | DT40 Tdp1-/- hTDP1 cells, no CPT, ATP luminescence, 48 h | 420,000 tested, 15% active | AID 686978, 2013; also: nearly all actives have a fitted effect of over 55% in size
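Readout: luminescence from CellTiter-Glo after 30 min in the dark at RT. Cells: DT40 Tdp1-/- with stable hTDP1, 400/well. Exposure: compounds alone, ≥48 hr, 37 °C.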
A number is an active result; . = inactive; ? = inconclusive; / = no result given; [ ] = dose if it differs, or a comment. Rows were chosen to be rich in hits. Some 19% of all compounds tested hit in one or more screens of this group. Unless noted, calls follow the shape of the dose curve; as a rule, active = well fitted curve in the direction sought with a large enough effect; inconclusive = small, poorly fitted or top-dose-only effect, or another doubt; inactive = no such curve, though single readings can be large; an effect the other way counts as inactive or inconclusive.

SMILES	IL-1B inflam inh	TDP1 cell CPT	HT1080NT lethal	ELG1 DNA repair	HT1080 IDH1KD tx	DT40 TDP1 no CPT
CC(C)CN(C(=O)CCCOc1ccc(Cl)cc1Cl)c1c(N)n(Cc2ccccc2)c(=O)[nH]c1=O	.	?	.	.	?	26µM
CCCS/C(N)=N/N=C/c1cc(C)ccc1O	-51.2	0.731µM	.	?	?	0.82µM
COc1cc(/C=C/C(=O)Nc2nnc(CC(C)C)s2)cc(OC)c1OC	.	?	.	?	.	?
CCSc1ncc(Cl)c(C(=O)Nc2ccc(S(=O)(=O)N3CCCCC3)cc2)n1	/	20.6µM	/	/	/	11.6µM
CC(C)Nc1nc(Cl)nc(N(C#N)CN2C(=O)c3ccccc3C2=O)n1	-99	.	?	?	18µM	.
O=C1CC(Sc2ncccn2)C(=O)N1c1ccccc1C(F)(F)F (stereo not given)	-80.3	?	.	.	.	?
CCOC(=O)N1CCN(C(=O)c2ccc3c(c2)N=C(CC)c2cc(C)ccc2S3)CC1	.	16µM	.	?	.	10µM
CCOC(=O)Cn1c(=O)oc2cc(S(=O)(=O)N(C)c3ccc(OC)cc3)ccc21	-57.0	.	.	.	.	.
COC(=O)c1ccc(NC(=S)NC(=O)c2cc(-c3ccccc3)nc3ccccc23)cc1	.	?	.	?	.	?
CC1CCCN(S(=O)(=O)c2cccc(C(=O)NCC3CCCO3)c2)C1 (stereo not given)	.	.	.	.	.	.
COc1ccccc1N=c1scc(-c2ccc3c(c2)NC(=O)CO3)n1CC1CCCO1 (stereo not given)	.	.	.	16.4µM	.	18.4µM
O=C1CCC/C=C\C[C@@H](CC(=O)N(CCO)Cc2ccccc2)C(=O)N[C@H](Cc2c[nH]c3ccccc23)CO1	.	?	.	?	.	16.4µM
CCc1ccc(C(C(=O)NC2CCCC2)N(C(=O)/C=C/C(=O)Nc2cc(C)on2)c2ccccc2C)cc1 (stereo not given)	-63	16µM	.	?	.	16µM
CCCOc1ccc(C(=O)NNC(=S)NC(=O)c2cc(-c3ccc(Cl)cc3)nc3ccccc23)cc1	.	23µM	?	.	?	12µM
Cc1ccc(S(=O)(=O)N(C)CC(=O)O/N=C(\N)c2cccc(Br)c2)cc1	.	.	.	.	.	.
C/C(=N\NC(=O)c1ccn(C)n1)c1ccco1	.	.	.	?	.	.
COc1ccc(-c2ccc(=O)n(Cc3ccccc3)n2)cc1	.	?	.	.	.	?
C[C@@H]1CN(S(=O)C(C)(C)C)[C@@H](CCO)/C1=C\CCO (stereo not given in full)	.	.	.	/	.	.
O=C(c1ccco1)N1CCN(c2ccc([N+](=O)[O-])c(N3CCOCC3)c2)CC1	.	.	.	?	.	.
O=S(=O)(c1ccccc1)N(CC1CO1)c1ccccc1 (stereo not given)	.	.	.	.	.	?
COC(=O)Cc1ccc(NC(=S)N2CCN(c3ccc(F)cc3)CC2)cc1	.	12µM	.	.	.	5.2µM
S=C1SCN(Cc2ccccc2)CN1Cc1ccco1	.	?	.	/	.	?
O=C1C2CC=CCC2C(=O)N1c1ccc(Cc2ccncc2)cc1 (stereo not given)	?	18µM	.	.	.	11µM
COc1cc(/C=N/NC(=O)C(=O)NCC2CCCO2)cc(Cl)c1O (stereo not given)	.	.	.	.	.	.
O=C(CSc1nc2ccccc2n1Cc1ccccc1)N1CCN(c2ccc(F)cc2)CC1	/	.	/	/	/	.
SMILES	IL-1B inflam inh	TDP1 cell CPT	HT1080NT lethal	ELG1 DNA repair	HT1080 IDH1KD tx	DT40 TDP1 no CPT
COCCn1c(SCc2ccc(OC)c(F)c2)nc2ccccc2c1=O	?	16µM	.	?	.	21µM
Cc1ccsc1C(=O)N1CCC1(C)C(=O)Nc1cccc(C#N)c1 (stereo not given)	.	?	.	/	.	?
CC(=O)c1c(C)[nH]c(C(=O)OCc2cccc(C)c2)c1C	.	16.4µM	.	?	.	13µM
Cc1ccc(N2CCN(/N=C/c3sccc3C)CC2)cc1	.	.	.	?	.	.
Cc1cccc(C)c1NC(=O)C(Cl)=C(Cl)Cl	-59	.	?	.	?	.
Cc1cc(Nc2nc3ccccc3nc2Cl)n(-c2ccccc2)n1	?	18µM	?	.	13µM	16µM
Cc1ccccc1CSCc1ccc(C(=O)NCCCN2CCOCC2)o1	.	.	.	.	.	.
O=C(CSc1ncc2c(n1)-c1ccc(Cl)cc1N(Cc1ccccc1)S2(=O)=O)Nc1ccc(F)c(F)c1	/	23µM	/	/	/	18µM
COc1ccc(Cn2nnnc2C(c2ccccn2)N2CCN(c3ccc(O)cc3)CC2)cc1 (stereo not given)	/	.	/	/	/	?
N#Cc1cccc(NC(=O)N2CC[C@@]3(CCCN(S(=O)(=O)c4ccccc4)C3)C2)c1	/	?	/	/	/	20.6µM
CCCc1cc(NCCCO)n2c(nc3ccccc32)c1C#N	.	.	.	.	.	?
CCNc1ncc2nc(-c3ccc(F)cc3)c(=O)n(-c3ccccc3)c2n1	/	.	/	/	/	.
Cc1cn([C@H]2C[C@H](O)[C@@H](CNC(=O)[C@H]3CCC(=O)N3)O2)c(=O)[nH]c1=O	.	.	.	/	.	.
Cc1cccnc1C(NC(=O)C1CCN(Cc2ccc(Cl)cc2)CC1)c1ccc(F)cc1 (stereo not given)	?	25.9µM	?	/	?	20.6µM
COc1cccc2cc(-c3nc4ccccc4[nH]3)c(=O)oc12	.	.	.	?	.	?
OC1CCCN(c2c3c(nc4cc(-c5cccc(F)c5)nn24)CCCC3)C1 (stereo not given)	.	23µM	.	?	.	?
CCCCN(C(=O)c1ccc(OC)c([N+](=O)[O-])c1)c1c(N)n(CCC)c(=O)[nH]c1=O	.	.	.	.	.	?
Fc1ccccc1CSc1ccc(-c2ccco2)nn1	.	.	.	?	.	?
